Compound activity (PubChem)
Most compounds without a hit are left out; they make up all but 0.65% or so of the library.
PrP UTR inh: inhibition of PrP 5' UTR reporter expression | AID 488862 | inhibition, % (test concentration not listed) | actives 0.35% (n = 340,000) | cell-based PrP 5' UTR mRNA reporter, plate reader; in the data active = inhibition above about 52%; note: 0 = median of the neutral control wells
Yp Topo-I inh: Y. pestis Topo-I inhibition via cleavage products | Y. pestis Topo-I cleavage product accumulation, plate reader | activity, % at 10 µM | actives 0.064% (n = 360,000) | AID 504884; in the data active = activity above about 50%, passing the limit was not always enough
TcdB inh: inhibitors of Clostridioides difficile toxin B glycohydrolase. P18177. TcdB glycohydrolase enzymatic assay, plate reader. inhibition, % at 9.99 µM. actives 0.24% (n = 350,000). AID 652162; in the data active = inhibition above about 10%
Target sequence (P18177 whole entry, looked up): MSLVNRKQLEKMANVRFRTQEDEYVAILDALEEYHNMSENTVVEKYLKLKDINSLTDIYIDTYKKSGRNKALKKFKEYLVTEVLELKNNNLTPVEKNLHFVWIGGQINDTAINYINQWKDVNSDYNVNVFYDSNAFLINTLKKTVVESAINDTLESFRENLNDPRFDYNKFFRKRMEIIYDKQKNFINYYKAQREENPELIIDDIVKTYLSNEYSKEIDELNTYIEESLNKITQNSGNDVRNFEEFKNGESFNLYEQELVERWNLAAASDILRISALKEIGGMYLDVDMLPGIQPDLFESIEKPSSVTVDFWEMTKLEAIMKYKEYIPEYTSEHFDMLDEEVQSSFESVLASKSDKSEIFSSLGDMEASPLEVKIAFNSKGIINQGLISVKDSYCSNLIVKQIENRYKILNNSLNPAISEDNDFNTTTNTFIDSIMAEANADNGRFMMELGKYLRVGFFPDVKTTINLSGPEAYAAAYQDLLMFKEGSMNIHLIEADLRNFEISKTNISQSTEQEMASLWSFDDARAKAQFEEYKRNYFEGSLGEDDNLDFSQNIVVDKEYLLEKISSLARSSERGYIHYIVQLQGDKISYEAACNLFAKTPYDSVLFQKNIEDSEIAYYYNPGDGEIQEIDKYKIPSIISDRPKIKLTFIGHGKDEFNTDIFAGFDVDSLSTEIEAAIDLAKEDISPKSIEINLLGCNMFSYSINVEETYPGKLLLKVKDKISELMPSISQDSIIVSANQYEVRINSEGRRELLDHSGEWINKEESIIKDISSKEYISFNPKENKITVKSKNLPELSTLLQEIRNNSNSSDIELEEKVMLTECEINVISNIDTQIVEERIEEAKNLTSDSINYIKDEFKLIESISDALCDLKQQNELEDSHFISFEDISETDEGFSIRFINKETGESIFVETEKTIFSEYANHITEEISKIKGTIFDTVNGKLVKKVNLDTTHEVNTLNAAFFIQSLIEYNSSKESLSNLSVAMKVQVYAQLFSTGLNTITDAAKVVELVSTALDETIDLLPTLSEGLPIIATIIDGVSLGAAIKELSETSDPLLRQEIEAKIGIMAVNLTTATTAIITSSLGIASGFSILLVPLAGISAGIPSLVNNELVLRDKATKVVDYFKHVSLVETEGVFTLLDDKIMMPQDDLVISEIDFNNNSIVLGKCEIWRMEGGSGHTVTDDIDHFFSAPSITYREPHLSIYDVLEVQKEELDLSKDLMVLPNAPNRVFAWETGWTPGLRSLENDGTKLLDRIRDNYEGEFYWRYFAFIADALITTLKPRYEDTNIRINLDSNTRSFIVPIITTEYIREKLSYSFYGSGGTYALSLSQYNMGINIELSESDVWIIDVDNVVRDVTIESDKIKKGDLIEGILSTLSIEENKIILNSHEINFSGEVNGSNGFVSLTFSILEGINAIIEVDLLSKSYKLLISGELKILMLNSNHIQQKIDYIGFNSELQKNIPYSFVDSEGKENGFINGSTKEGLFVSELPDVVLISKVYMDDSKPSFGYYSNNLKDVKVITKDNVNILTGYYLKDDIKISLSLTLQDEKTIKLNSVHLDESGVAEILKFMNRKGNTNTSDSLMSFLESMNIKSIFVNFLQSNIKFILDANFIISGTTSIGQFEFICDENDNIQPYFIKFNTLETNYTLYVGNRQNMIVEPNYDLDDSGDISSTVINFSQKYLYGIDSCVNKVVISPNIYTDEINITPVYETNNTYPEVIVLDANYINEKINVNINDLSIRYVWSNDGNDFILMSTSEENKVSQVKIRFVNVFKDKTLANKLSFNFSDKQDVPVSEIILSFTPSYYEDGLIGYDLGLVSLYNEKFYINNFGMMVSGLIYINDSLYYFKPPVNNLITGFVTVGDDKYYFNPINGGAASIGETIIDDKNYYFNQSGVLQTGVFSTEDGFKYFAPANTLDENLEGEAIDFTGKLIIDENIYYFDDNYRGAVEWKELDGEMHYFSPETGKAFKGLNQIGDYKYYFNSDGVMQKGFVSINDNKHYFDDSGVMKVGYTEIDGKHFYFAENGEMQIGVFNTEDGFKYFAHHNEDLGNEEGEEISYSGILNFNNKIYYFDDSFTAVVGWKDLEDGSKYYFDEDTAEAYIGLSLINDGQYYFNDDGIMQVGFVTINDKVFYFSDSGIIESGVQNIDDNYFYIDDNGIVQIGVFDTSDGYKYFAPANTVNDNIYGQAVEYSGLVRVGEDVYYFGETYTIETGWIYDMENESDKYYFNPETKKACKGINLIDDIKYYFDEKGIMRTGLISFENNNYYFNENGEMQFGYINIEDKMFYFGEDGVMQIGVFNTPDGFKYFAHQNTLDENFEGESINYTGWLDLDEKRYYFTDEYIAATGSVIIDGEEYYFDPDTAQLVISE
Vc quorum ag: induces V. cholerae light production without autoinducers. V. cholerae BH1578 lux reporter, luminescence, 6 h. activation, % at 18.7 µM. actives 0.16% (n = 350,000). AID 588436; in the data active = activation mostly above about 9.7%, no sharp cut-off
UGM FP inh: blocks M. tuberculosis UGM enzyme; P9WIQ1; purified UGM, fluorescence polarization probe displacement; inhibition, % at 10 µM; actives 0.06% (n = 320,000); AID 504406; in the data active = inhibition above about 10%, passing the limit was not always enough
Numbers without * were called inactive; i = inactive; / = not tested or not shown; + = active, no number; ! = not confirmed by another sample.

SMILES | PrP UTR inh | Yp Topo-I inh | TcdB inh | Vc quorum ag | UGM FP inh
CCCNC(=O)Nc1ccc2c(c1)C(=O)N(C)[C@H]1CC[C@H](CC(=O)NC3CCC3)O[C@@H]1CO2 | / | / | 14* | / | /
Cc1ccc(C)c2c1cc(C)c1nnc(SCC(=O)NCc3ccc4c(c3)OCO4)n12 | -8 | 24 | 10* | 0 | 4
Cc1cccc(C2=CC(=O)CC(C)(C)C2=O)c1 | / | / | 0 | / | /
Nc1ccc(-c2nc3cc(N)ccc3o2)cc1 | -11 | 0 | 1 | i | 1
O=C(Nc1cccc(Cl)c1)N[C@@H]1CC[C@@H](CCNC(=O)C2CCCCC2)O[C@@H]1CO | / | / | -1 | / | /
CN1CCN(C(CNC(=O)c2ccc(Br)o2)c2ccc(F)cc2)CC1 (stereo not given) | -6 | -1 | 12* | -2 | 0
C[C@@H]1CCCCO[C@@H](CN(C)C(=O)CCCN(C)C)[C@@H](C)CN([C@@H](C)CO)C(=O)c2cc(NS(=O)(=O)c3ccc(F)cc3)ccc2O1 | / | / | 2 | / | /
CCC(=O)N1CC[C@@H]2[C@H]1c1cc(-c3ccccc3)ccc1N(C)[C@H]2CO | / | / | 12* | / | /
Cc1cc(C)cc(CSc2ccc(S(=O)(=O)N3CCCC3)cn2)c1 | -9 | 47 | 0 | i | -1
CCOc1ccc2ccccc2c1/C=N/NC(=O)c1ccncc1 | -10 | 20 | 11* | i | -4
NNC(=O)CNC(=O)Nc1n[nH]c(=S)s1 | / | / | 10* | / | /
CCCNC(=O)N1C[C@H]2[C@@H](c3ccccc31)[C@H](CO)N2CC1CCCC1 | / | / | 0 | / | /
CN1C(=O)c2cc(NC(=O)c3cccc(F)c3)ccc2OC[C@H]2O[C@@H](CC(=O)NC3CCC3)CC[C@@H]21 | / | / | 0 | / | /
COc1ccc(NC(=O)N(C)C[C@@H]2Oc3ccc(NC(=O)CCC(F)(F)F)cc3CC(=O)N([C@H](C)CO)C[C@@H]2C)cc1 | / | / | 0 | / | /
CCOc1ccc2nc(NC(=O)c3ccc(OC)c(S(=O)(=O)N4CCOCC4)c3)sc2c1 | 1 | 2 | / | 44* | 1
COc1cc(NC(=O)Cn2cnc3sc(C)c(S(=O)(=O)N4CCN(C)CC4)c3c2=O)cc(OC)c1OC | / | / | / | / | -1
COc1ccccc1CNC(=O)CNC(=O)N1CC(=O)Nc2ccccc21 | 6 | 1 | 11* | 0 | 2
C/C(=N/NC(=O)c1ccncc1)c1cc2ccc(O)cc2oc1=O | -10 | 2 | -1 | i | 42*
O=C(O)c1ccc2c3c(cccc13)C(=O)N(c1cccc3ccccc13)C2=O | -15 | 11 | -1 | i | 0
Cc1ccccc1Nc1n[nH]c(=S)s1 | / | 1 | 2 | i | /
Cc1ccc(Nc2n[nH]c(=S)s2)cc1 | / | -3 | 2 | -1 | /
Cc1ccc(-c2ccc([C@@H]3[C@@H](CO)N4C(=O)CN(C(=O)Nc5cccc(F)c5)C[C@@H]34)cc2)cc1 | / | / | -4 | / | /
Cc1nc(-c2ccccn2)nc(SCC(=O)c2ccc(F)cc2)c1Cl | -14 | -4 | 12* | i | -2
CC12CC[C@H]3[C@@H](CCC4(O)C[C@H](O)CCC34/C=N/NC(=O)Cc3ccccc3)C1(O)CCC2C1=CC(=O)OC1 (stereo not given in full) | -24 | 24 | 0 | 0 | -1
CN(C)Cc1cn(CC[C@@H]2CC[C@H](NC(=O)Nc3ccc4c(c3)OCO4)[C@@H](CO)O2)nn1 | / | / | -1 | / | /
SMILES | PrP UTR inh | Yp Topo-I inh | TcdB inh | Vc quorum ag | UGM FP inh
CN(C)c1nc(NCc2ccccc2)nc(Oc2ccc(=O)[nH]n2)n1 | -23 | 1 | / | 17* | -4
COc1ccc(C2CC(C(F)(F)F)n3nc(C(=O)N(C)Cc4cn(C)nc4C)c(Cl)c3N2)cc1 (stereo not given) | 7 | 29 | / | + | -2
S=c1[nH]nc(NC2CCCCC2)s1 | / | -11 | 18* | i | /
O=C(C[C@@H]1CC[C@H]2[C@@H](COC[C@H](O)CN2Cc2nccs2)O1)NCc1ccc(-c2ccccc2)cc1 | / | / | -1 | / | /
CCc1ccc2oc(-c3cc(N)ccc3Cl)nc2c1 | -18 | 2 | 14* | 0 | 1
CC(C)(C)OC(=O)NCc1ccc(NC(=O)c2nc[nH]c2C(=O)NCCCCNC(=O)c2[nH]cnc2C(=O)Nc2ccc(CNC(=O)OC(C)(C)C)cc2)cc1 | 19 | -4 | / | 1 | -1
O=S(=O)(c1ccc(S(=O)(=O)N(Cc2ccccc2)Cc2ccco2)cc1)N1CCCC1 | -4 | 3 | 0 | i | 1
C[C@H](CO)N1C[C@H](C)[C@H](CN(C)Cc2ccc(C(=O)O)cc2)Oc2c(NC(=O)Nc3ccc4c(c3)OCO4)cccc2C1=O | / | / | -3 | / | /
Cc1nc(S(=O)(=O)N(C)Cc2ccccc2)c(C#N)c(C)c1Cl | -2 | 7 | 64* | 3 | -2
COc1ccc(N=Nc2nc3cc(Br)c(Br)cc3n2C)c(OC)c1 | -17 | 6 | / | 0 | 34*
CC(/C=N/n1c(-c2ccncc2)n[nH]c1=S)=C\c1ccco1 | -8 | -5 | 19* | 0 | -2
CC(=O)Nc1ccc(N(C(=O)c2ccco2)C(C(=O)NC2CCCC2)c2cccs2)cc1 (stereo not given) | -11 | 8 | 13* | -1 | 2
COc1ccc(Cl)cc1NC(=O)Cn1c(NCCO)nc2ccccc21 | -11 | -4 | 27* | 3 | 0
Cc1ccc(C(CNC(=O)c2ccc(Br)o2)N2CCN(C)CC2)cc1 (stereo not given) | -13 | 1 | -2 | -1 | 3
CCn1nnnc1NC(=O)c1cccc(OC)c1 | -47 | 1 | -2 | 0 | 0
CNC(C)C(=O)NC(C(=O)N1CCCC1C(=O)NNc1ccccc1)C(C)C (stereo not given) | -37 | 1 | -2 | i | 0
O=C(Nc1cccc(-c2nc3ccccc3s2)c1)C1=COCCO1 | -14 | 10 | / | i | 0
COc1ccc(S(=O)(=O)Nc2ccc3c(c2)C(=O)N([C@@H](C)CO)C[C@H](C)[C@@H](CN(C)CC2CC2)OCCCC[C@H](C)O3)cc1 | / | / | 0 | / | /
CC(C)(C)OC(=O)NCc1ccc(NC(=O)c2nc[nH]c2C(=O)NCCCNC(=O)c2[nH]cnc2C(=O)Nc2ccc(CNC(=O)OC(C)(C)C)cc2)cc1 | 22 | 79* | / | i | -4
CCOC(=O)Cn1cc(/C=N/NC(=O)c2ccc(C#N)cc2F)c2ccccc21 | -25 | 2 | / | 3 | 2
COc1ccc(S(=O)(=O)Nc2ccc3oc(C)c(C(=O)O)c3c2)cc1 | -6 | -4 | 15* | 0 | 4
COc1ccc(C(=O)N2CCCCC2)cc1S(=O)(=O)Nc1cccc(C(=O)O)c1 | -27 | 3 | 0 | -2 | 0
CCc1ccc2oc(-c3cc(N)ccc3O)nc2c1 | -20 | -15 | / | -4 | -3
CC(=O)C(Sc1nn(C)c(=S)s1)C(=O)Nc1ccccc1 (stereo not given) | -26 | -5 | / | 25* | 0
O=C(CSc1cccc2cccnc12)N/N=C/c1cccc(O)c1 | -1 | 10 | 7 | 0 | -1
CCCN1[C@H](C(=O)NCc2ccccn2)[C@@H](CO)[C@@H]2Cn3c(ccc(C4=CCCC4)c3=O)[C@@H]21 | / | / | -2 | / | /
C[C@H](CO)N1C[C@H](C)[C@H](CN(C)Cc2ccc(C(F)(F)F)cc2)Oc2ccc(NS(=O)(=O)c3cn(C)cn3)cc2CC1=O | / | / | 1 | / | /
Nc1ccc(-c2nc3ccc(N)cc3o2)cc1 | -13 | 5 | 11* | 0 | -1
O=c1n(Cc2ccc(Cl)cc2)c2sc3c(c2c2ncnn12)CCCC3 | -12 | 57* | / | i | -3
